Test results as given in the supplement of paper PMC12350171.
Where a name gives a salt, the structure may show the parent alone.

Tested on: S. enterica typhimurium tolC KO
Experiment: growth AUC normalised to DMSO control (median) (fraction of control); higher = less growth inhibition, active = hit call of the paper
Conditions: 20 µM;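 active = normalised median growth AUC below 0.1 of DMSO control; inactive = AUC 0.1 or higher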
Summary of the method: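 Area under the growth curve, calculated by the trapezoidal rule up to entry into stationary phase, was normalised to vehicle wells on the same plate. Strains had been passaged twice overnight without oxygen and then grown in mGAM in 96-well plates from OD578 0.01, each with an approved-drug library compound at 20 μM in 1% DMSO. OD578 was read hourly over 24 h in an anaerobic incubator, and the median of three biological replicates is given.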
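Further: active when median AUC fell below 0.1.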

SMILES	growth AUC normalised to DMSO control
C[C@]12CC[C@@H]3c4ccc(O)cc4CC[C@H]3[C@@H]1C[C@@H](O)[C@@H]2O [Estriol]	0.993 (inactive)
Cn1c(=O)c2nc[nH]c2n(C)c1=O [Theophylline monohydrate]	1 (inactive)
COc1cc([C@@H]2c3cc4c(cc3[C@@H](O[C@@H]3O[C@@H]5CO[C@@H](C)O[C@H]5[C@H](O)[C@H]3O)[C@H]3COC(=O)[C@H]23)OCO4)cc(OC)c1O [Etoposide]	0.0378 (active)
CCOCC(O)COc1ccc(NC(=O)CC[S+](C)C)cc1 (stereo not given) [Suplatast Tosylate]	1 (inactive)
CC(C(=O)O)c1ccc(N2CC=CC2)c(Cl)c1 (stereo not given) [Pirprofen]	1 (inactive)
